Test results as given in the supplement of paper PMC7057948, “A genome-wide approach for identification and characterisation of metabolite-inducible systems” (Nature Communications, 2020).

Key:
Assay in all cases: relative induction of RFP reporter vs primary effector (background-corrected); higher = stronger activation of the biosensor
Conditions in all cases: inducer concentration 5 mM; 6 h; Cupriavidus necator H16; minimal medium + 0.4% gluconate
[1] = system: AcoR/P_H16_RS19445 acetoin biosensor (pEH052)
Procedure: (§1)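 C. necator H16 strains, each carrying one of 21 transcription factor/inducible promoter–mRFP biosensor plasmids, were grown in minimal medium in 96-well plates (robotic platform). Each was exposed to 46 structurally or metabolically related compounds at 5 mM at 30 °C. OD-normalised RFP fluorescence was read 6 h later and expressed as relative induction (%) = 100 × (FL compound − FL uninduced)/(FL primary inducer − FL uninduced); mean of n=4.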

[2] = system: AraC/P_araBAD L-arabinose biosensor (pEH176)
Procedure: as §1

[3] = system: BenM/P_H16_RS09790 benzoate biosensor (pEH148)
Procedure: as §1

[4] = system: FdsR/P_H16_RS03165 formate biosensor (pEH134)
Procedure: as §1

[5] = system: GabR/P_H16_RS23655 GABA biosensor (pEH256)
Procedure: as §1

[6] = system: HpdR/P_H16_RS18295 3-hydroxypropanoate biosensor (pEH010)
Procedure: as §1

[7] = system: KynR/P_H16_RS14030 L-kynurenine biosensor (pEH136)
Procedure: as §1

[8] = system: NahR/P_H16_RS08125 salicylate biosensor (pEH042)
Procedure: as §1

[9] = system: OapR/P_H16_RS01330 beta-alanine biosensor (pEH147)
Procedure: as §1

[10] = system: PcaQ/P_H16_RS30145 3,4-dihydroxybenzoate biosensor (pEH161)
Procedure: as §1

[11] = system: PhgR/P_H16_RS05530 phenylglyoxylate biosensor (pEH155)
Procedure: as §1

[12] = system: PhhR/P_H16_RS18365 L-phenylalanine biosensor (pEH137)
Procedure: as §1

[13] = system: SauR/P_H16_RS13695 sulfonatoacetate biosensor (pEH157)
Procedure: as §1

[14] = system: TtdR/P_H16_RS10665 tartrate biosensor (pEH083)
Procedure: as §1

[15] = system: XdhR/P_H16_RS05055 xanthine biosensor (pEH154)
Procedure: as §1

[16] = system: heterologous inducible system pEH002 (rhamnose/acrylate/cumate/itaconate set)
Procedure: as §1

[17] = system: heterologous inducible system pEH020 (rhamnose/acrylate/cumate/itaconate set)
Procedure: as §1

[18] = system: heterologous inducible system pEH040 (rhamnose/acrylate/cumate/itaconate set)
Procedure: as §1

[19] = system: heterologous inducible system pEH086 (rhamnose/acrylate/cumate/itaconate set)
Procedure: as §1

[20] = system: BadR/P_H16_RS27200 cyclohexanecarboxylate biosensor (pEH159)
Procedure: as §1
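Further: RFP excited at 585 nm with emission read at 620 nm, culture medium blanks subtracted from fluorescence and absorbance prior to normalisation.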

| SMILES | relative induction of RFP reporter [1] [%] | relative induction of RFP reporter [2] [%] | relative induction of RFP reporter [3] [%] | relative induction of RFP reporter [4] [%] | relative induction of RFP reporter [5] [%] | relative induction of RFP reporter [6] [%] | relative induction of RFP reporter [7] [%] | relative induction of RFP reporter [8] [%] | relative induction of RFP reporter [9] [%] | relative induction of RFP reporter [10] [%] | relative induction of RFP reporter [11] [%] | relative induction of RFP reporter [12] [%] | relative induction of RFP reporter [13] [%] | relative induction of RFP reporter [14] [%] | relative induction of RFP reporter [15] [%] | relative induction of RFP reporter [16] [%] | relative induction of RFP reporter [17] [%] | relative induction of RFP reporter [18] [%] | relative induction of RFP reporter [19] [%] | relative induction of RFP reporter [20] [%] |
| --- | --- | --- | --- | --- | --- | --- | --- | --- | --- | --- | --- | --- | --- | --- | --- | --- | --- | --- | --- | --- |
| O=C(O)C(O)c1ccccc1 (centres undefined) [mandelic acid] | 4.07 | 0.0229 | 0.175 | 1.81 | 1.32 | 0.0419 | -0.345 | -0.000243 | 0.364 | 0.0192 | -0.332 | -0.406 | 0.0426 | -0.395 | -0.0998 | 0.0137 | 0.769 | 1.17 | 0.563 |  |
| Cn1c(=O)c2c(ncn2C)n(C)c1=O [caffeine] | 3.23 | 0.0778 | 0.0418 | 5.81 | -0.00438 | 0.0271 | 1.64 | 0.0392 | 0.545 | 0.0177 | -0.541 | 1.57 | 0.0139 | 0.808 | 0.33 | 0.0111 | -0.176 | 1.6 | 0.797 |  |
| CC(=O)CCC(=O)O [levulinic acid] | -2.12 | 0.00636 | -0.0388 | -11.8 | -2.89 | -0.37 | -0.594 | -0.0149 | -1.91 | -0.265 | -0.187 | -0.623 | -0.0306 | 1.16 | -0.941 | 0.0157 | -1.82 | -1.61 | -0.139 |  |
| O=C(O)[C@@H](O)[C@@H](O)[C@H](O)[C@@H](O)C(=O)O [glucarate] | 16.6 | -0.00794 | 0.00581 | -1.03 | 0.559 | 0.059 | 0.0265 | 0.0258 | 0.058 | 0.00441 | -0.232 | -0.08 | -0.0162 | -0.0655 | 0.202 | 0.0271 | 0.067 | 0.131 | 0.127 |  |
| O=C(O)c1c(O)cccc1O [2,6-dihydroxybenzoate] | 2.22 | 0.019 | 0.0383 | -4.96 | 1.87 | 0.277 | 0.406 | 8.29 | 0.369 | 0.0449 | -0.403 | 0.0318 | 0.0103 | -0.411 | 0.89 | 0.00673 | 2.01 | 0.428 | 0.26 |  |
| NCCc1ccc(O)c(O)c1 [dopamine] | 0.498 | -0.00264 | 0.0224 | 2.79 | 0.204 | 0.166 | 0.568 | 0.0188 | 0.108 | 0.356 | 0.249 | 0.138 | 0.18 | 1.41 | 0.0292 | 0.0361 | 0.433 | 1.22 | 0.396 |  |
| O=C(O)CC(CC(=O)O)C(=O)O [tricarballylate] | -0.69 | -0.0168 | -0.036 | -2.35 | -2.41 | -0.311 | -0.332 | -0.00531 | -1.38 | -0.249 | -0.562 | -0.293 | 0.0103 | 1.3 | -1.15 | 0.0188 | -1.48 | 0.497 | -0.0817 |  |
| O=C(O)C1=C[C@@H](O)[C@@H](O)[C@H](O)C1 [shikimate] | 0.0178 | -0.00161 | -0.000316 | -2.48 | -0.317 | 1.03 | -0.0973 | 0.00146 | 0.246 | 2.49 | -0.587 | 0.165 | 0.0792 | -0.0735 | -0.446 | -0.00769 | -0.782 | -0.0558 | 0.188 | 0.552 |
| Oc1ccccc1O [catechol] | 1.82 | -0.00935 | 9.72 | -2.57 | 3.82 | 0.415 | 0.704 | 0.0978 | -1.89 | 0.794 | 0.769 | -0.0234 | 0.114 | 2.09 | 0.259 | 0.0302 | -0.684 | 4.75 | -0.178 |  |
| O=C(O)C[C@H](O)C(=O)O [L-malate] | -0.197 | 0.0102 | -0.00804 | 15.3 | -2.18 | 0.127 | 0.34 | 0.0296 | 0.168 | 0.148 | -0.316 | 0.413 | -0.0175 | 1.58 | 0.88 | 0.00418 | -0.286 | -0.274 | 0.726 |  |
| NCC(N)C(=O)O (centres undefined) [2,3-diaminopropanoate] | 0.396 | 0.013 | 0.0534 | -1.38 | -1.16 | 0.349 | -0.43 | 0.0162 | 0.656 | -0.0605 | -0.221 | 0.0532 | -0.0132 | -0.586 | -0.1 | 0.0204 | -0.419 | 2.94 | 0.484 | -0.224 |
| O=C(O)C1=CCCCC1 [cyclohexene-1-carboxylate] | 2.55 | -0.0101 | 156 | -3.7 | -1.27 | -0.493 | 0.423 | -0.00892 | 1.03 | -0.0381 | -0.121 | -0.244 | 0.0222 | 0.391 | 0.161 | 0.0231 | 0.24 | 1.34 | 0.551 |  |
| O=C(O)C(O)C(=O)O [tartronic acid] | 0.914 | -0.0176 | 0.0119 | -1.37 | -0.481 | 0.0561 | 0.115 | 0.00865 | 0.0759 | -0.0557 | -0.449 | -0.338 | 0.0532 | 0.714 | -0.218 | 0.00666 | -0.0821 | 0.945 | 0.0674 |  |
